Reference: PubChem BioAssay (NCI)
This is part of a sample that, as a whole, favours compounds with a hit. Of some 83,000 tested, about 20% had one in any assay.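 Cells were grown in 96-well plates and exposed to the test compound at a single concentration for 48 hours; results are reported as percent growth, with values below 10 considered active.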 Active and inactive are the calls of the source.

Tests used:
Experiment in all cases: NCI-60 one-dose screen, 48 h (100 = growth as untreated, 0 = no growth, -100 = all killed)
Details in all cases: 10 µM unless noted
SR leukemia = system: SR leukemia
RPMI-8226 leukemia = system: RPMI-8226 leukemia
OVCAR-8 ovarian = system: OVCAR-8 ovarian
OVCAR-5 ovarian = system: OVCAR-5 ovarian
OVCAR-4 ovarian = system: OVCAR-4 ovarian
SK-OV-3 ovarian = system: SK-OV-3 ovarian
IGROV1 ovarian = system: IGROV1 ovarian
OVCAR-3 ovarian = system: OVCAR-3 ovarian
HS 578T breast = system: HS 578T breast
NCI/ADR-RES ovarian = system: NCI/ADR-RES ovarian

Measured: growth

Nc1nc2ccccc2c2c(=O)c3cc(Cl)ccc3sc12
inactive: SR leukemia 94.8% | RPMI-8226 leukemia 102% | OVCAR-8 ovarian 99.2% | OVCAR-5 ovarian 97.9% | OVCAR-4 ovarian 87.9% | SK-OV-3 ovarian 79.8% | IGROV1 ovarian 90.2% | HS 578T breast 100% | NCI/ADR-RES ovarian 108%
active: OVCAR-3 ovarian -22.8%

CCCn1c(=S)sc2c(NNC(C)=O)nc(C)nc21
inactive: SR leukemia 158% | RPMI-8226 leukemia 93.1% | OVCAR-8 ovarian 102% | OVCAR-5 ovarian 98% | OVCAR-4 ovarian 101% | SK-OV-3 ovarian 99.9% | IGROV1 ovarian 37.1% | OVCAR-3 ovarian 118% | HS 578T breast 97.7% | NCI/ADR-RES ovarian 101%

CN(C)CCCn1c2c(c3cnccc3c1=O)C(=O)c1ccccc1-2
active: SR leukemia -8.62% | RPMI-8226 leukemia -13.6% | OVCAR-8 ovarian -11.3% | OVCAR-5 ovarian 0.0676% | OVCAR-4 ovarian -9.31% | IGROV1 ovarian 3.55% | OVCAR-3 ovarian -11.8% | NCI/ADR-RES ovarian -17.7%
inactive: SK-OV-3 ovarian 21.5% | HS 578T breast 20.3%

COc1cc(/C=C/c2cn[nH]c2-c2ccc(C)cc2)cc(OC)c1OC
inactive: SR leukemia 12.3% | RPMI-8226 leukemia 25.8% | OVCAR-8 ovarian 32.8% | OVCAR-5 ovarian 85% | OVCAR-4 ovarian 78.5% | SK-OV-3 ovarian 16.2% | IGROV1 ovarian 51.9% | OVCAR-3 ovarian 15.5% | HS 578T breast 39.9% | NCI/ADR-RES ovarian 16.7%

CSc1ccc2c3c(n(CCCn4ccnc4)c(=O)c2c1)-c1ccccc1C3=O
inactive: RPMI-8226 leukemia 28.9% | OVCAR-8 ovarian 40.2% | OVCAR-5 ovarian 76.5% | OVCAR-4 ovarian 71.8% | SK-OV-3 ovarian 50.9% | IGROV1 ovarian 58.9% | OVCAR-3 ovarian 64.5% | HS 578T breast 91.4% | NCI/ADR-RES ovarian 35.4%
active: SR leukemia 3.2%

CCCCCCCCCCCCCCCCCCOc1ccccc1CC(=O)NCC[N+](C)(C)C
inactive: SR leukemia 21.3% | RPMI-8226 leukemia 17.9% | OVCAR-8 ovarian 41.7% | OVCAR-5 ovarian 14.6% | OVCAR-4 ovarian 46.7% | SK-OV-3 ovarian 84.9% | OVCAR-3 ovarian 35% | HS 578T breast 61.8% | NCI/ADR-RES ovarian 99.3%
active: IGROV1 ovarian -49.7%

CC(C)=CC(=O)N[C@H]1CC[C@]2(C)C3CC[C@]4(C)C(C(C)N(C)C)=CCC4C3CCC2[C@H]1O (stereo not given in full)
active: RPMI-8226 leukemia 5.55% | OVCAR-4 ovarian 7.83%
inactive: SR leukemia 30.2% | OVCAR-8 ovarian 77.6% | OVCAR-5 ovarian 101% | SK-OV-3 ovarian 115% | IGROV1 ovarian 51.3% | OVCAR-3 ovarian 31.2% | HS 578T breast 57.1% | NCI/ADR-RES ovarian 71.6%

O=c1oc2ccccc2cc1-c1nn(-c2ccccc2)cc1-c1nn[nH]n1
inactive: SR leukemia 92.4% | RPMI-8226 leukemia 100% | OVCAR-8 ovarian 104% | OVCAR-5 ovarian 93.2% | OVCAR-4 ovarian 97.9% | SK-OV-3 ovarian 99.8% | IGROV1 ovarian 99.1% | OVCAR-3 ovarian 114% | HS 578T breast 105% | NCI/ADR-RES ovarian 102%

CC(C)CCC[C@@H](C)[C@H]1CC[C@H]2[C@@H]3CC=C4c5sc(Nc6cc(C(F)(F)F)cc(C(F)(F)F)c6)nc5CC[C@]4(C)[C@H]3CC[C@]12C
inactive: SR leukemia 106% | RPMI-8226 leukemia 106% | OVCAR-8 ovarian 89.2% | OVCAR-5 ovarian 106% | OVCAR-4 ovarian 100% | SK-OV-3 ovarian 89.2% | IGROV1 ovarian 97.7% | OVCAR-3 ovarian 102% | HS 578T breast 102% | NCI/ADR-RES ovarian 102%

CCOC(=O)c1nnn(Cc2cc(=O)oc3ccc(O)cc23)c1C
inactive: SR leukemia 92.8% | RPMI-8226 leukemia 96.7% | OVCAR-8 ovarian 107% | OVCAR-5 ovarian 101% | OVCAR-4 ovarian 109% | SK-OV-3 ovarian 105% | IGROV1 ovarian 106% | OVCAR-3 ovarian 107% | HS 578T breast 93.5% | NCI/ADR-RES ovarian 108%

O=C1/C(=C/c2ccc(Cl)cc2)CN(C(=O)C(Cl)Cl)C/C1=C\c1ccc(Cl)cc1
active: SR leukemia -8.06% | RPMI-8226 leukemia -28.6% | OVCAR-8 ovarian -3.39% | OVCAR-5 ovarian -61.8% | OVCAR-4 ovarian 1.03% | SK-OV-3 ovarian -7.85% | IGROV1 ovarian -76.3% | OVCAR-3 ovarian -97.9% | HS 578T breast -8.2% | NCI/ADR-RES ovarian -2.96%

COc1cc2c(c(OC)c1OC)CCC(c1cccc(C(=O)Nc3ccc(Br)cc3)c1)O2 (stereo not given)
inactive: SR leukemia 27.7% | RPMI-8226 leukemia 40.5% | OVCAR-8 ovarian 71.8% | OVCAR-5 ovarian 68.4% | OVCAR-4 ovarian 63.8% | SK-OV-3 ovarian 72.7% | IGROV1 ovarian 61.2% | OVCAR-3 ovarian 78.8% | HS 578T breast 78.5% | NCI/ADR-RES ovarian 63.9%

O=C1/C(=C/c2ccccn2)SC(=S)N1N1CCOCC1
inactive: SR leukemia 108% | RPMI-8226 leukemia 105% | OVCAR-8 ovarian 98.9% | OVCAR-5 ovarian 97.9% | OVCAR-4 ovarian 107% | SK-OV-3 ovarian 101% | IGROV1 ovarian 94.1% | OVCAR-3 ovarian 99.5% | HS 578T breast 96.7% | NCI/ADR-RES ovarian 104%

Cc1cccc(NC(=O)N/C(N)=N/c2nc3ccccc3s2)c1
active: OVCAR-3 ovarian 8.85%
inactive: SR leukemia 27.1% | RPMI-8226 leukemia 26.4% | OVCAR-8 ovarian 35.5% | OVCAR-5 ovarian 56.4% | OVCAR-4 ovarian 56.9% | SK-OV-3 ovarian 35.2% | IGROV1 ovarian 36.9% | HS 578T breast 23.8% | NCI/ADR-RES ovarian 15%

COC(=O)/C(CCC=C(C)C)=C1\[C@@H](OC(C)=O)C[C@@]2(C)[C@H]1C/C(=N/O)[C@H]1[C@@]3(C)CC/C(=N\O)[C@@H](C)[C@@H]3CC[C@@]12C
inactive: SR leukemia 66.2% | RPMI-8226 leukemia 46.3% | OVCAR-8 ovarian 90.4% | OVCAR-5 ovarian 135% | OVCAR-4 ovarian 97.3% | SK-OV-3 ovarian 107% | IGROV1 ovarian 100% | OVCAR-3 ovarian 93.8% | HS 578T breast 94.3% | NCI/ADR-RES ovarian 102%
